# From PubChem BioAssay
# Values without a mark were called inactive. Results filed as inconclusive are left out. Active and inactive are the calls of the source.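 Rule for the calls, unless noted: active = cell viability at or below a set limit in both duplicate runs, the limit being the all-compound median minus 4 SD (cut at about 23% in these data, passing the limit was not always enough); inconclusive = no clear call, values can overlap the other calls; inactive = the rest.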
# Test: doxorubicin toxicity protection in MRP-1 cells – H69AR cells, CellTiter-Glo, duplicate, MRP-1 activator project, pilot screen (AID 807;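 active = viability increase at or above a cutoff of the median across tested compounds plus 3 SD, cut at about 8.5% in these data, passing the limit was not always enough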;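 note: compound pretreatment 18-22 h then 72 h combined with doxorubicin; 0% = doxorubicin alone and 100% = vehicle without doxorubicin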)
# Settings: H69AR viability with doxorubicin, CellTiter-Glo luminescence; at 10 µM; stronger effect = higher value
row,Structure (SMILES),viability increase
1,OC12CCCCC1C(c1ccccc1)NCC2 (stereo not given),-2.28%
2,c1ccc2sc(C3CCCNC3)nc2c1 (stereo not given),-1.16%
3,O=c1cccc2n1CC1CC2CN(c2ncnc3c2cnn3-c2ccccc2)C1 (stereo not given),-1.4%
4,Nc1ccc(S(=O)(=O)N2CC3CC(C2)c2cccc(=O)n2C3)cc1 (stereo not given),0.35%
5,CC12CN3CC(C)(CN(C1)C3c1ccco1)C2=O (stereo not given),-0.55%
6,CC1=CC(=C2C(=O)NC(=O)NC2=O)C=C(C(F)(F)F)N1C(C)C,-1.79%
7,O=C(CN1CC(c2ccccc2)CC1=O)Nc1ccc(F)cc1 (stereo not given),-3.89%
8,CCCCCP(=O)(O)c1ccccc1,-1.16%
9,CCOC(=O)C1CCN(/C=C2/C(=O)NC(=O)N(c3ccc(OCC)cc3)C2=O)CC1,1.62%
10,c1cncc(C2CCCCN2Cc2ccc3c(c2)OCO3)c1 (stereo not given),-0.84%
11,CC1(C)CN=C(Nc2ccc(F)c(F)c2)S1,0.98%
12,CCCCCCOc1ccc(CN2CCN(CCO)CC2)cc1,-6.03%
13,COc1cc(CN2CC3CC(C2)c2cccc(=O)n2C3)cc(OC)c1OC (stereo not given),-2.25%
14,O=C(c1ccc2c(c1)OCO2)N1CCC2(CC1)OCCO2,1.06%
15,CN1CSC(=S)N(C)C1,-7.69%
16,O=C1CC(N2CC=C(c3ccccc3)CC2)C(=O)N1c1ccc(F)cc1 (stereo not given),3.41%
17,Cc1ccc2occ(CN3CC4CC(C3)c3cccc(=O)n3C4)c(=O)c2c1 (stereo not given),-2.72%
18,Cn1c(O)c(C=Nc2ccc(Cl)cc2)c(=O)n(C)c1=O,-0.57%
19,O=c1c2ccccc2nc(-c2ccco2)n1-c1ccncc1,0.16%
20,CC1(C)C(c2ccccc2)=NC(c2cccnc2)=[N+]1[O-],1.13%

row,Structure (SMILES),viability increase
1,COc1cccc(OCC(=O)N2CCN(C)CC2)c1,0.31%
2,Cc1ccc2c(c1)C1CN(C)CCC1N2C(=O)c1ccco1 (stereo not given),-3.67%
3,C=Cn1ccnc1P(=S)(c1c(C)nn(-c2ccccc2)c1C)c1nccn1C=C,-2.8%
4,O=C(NC1(C(F)(F)F)Oc2ccccc2O1)N1CCC2(CC1)OCCO2,-5.11%
5,NC(=O)CN1CC(c2ccccc2)CC1=O (stereo not given),-0.3%
6,O=c1cccc2n1CC1CC2CN(Cc2ccc3c(c2)OCO3)C1 (stereo not given),-2.71%
7,O=C(Nc1ccccc1OC(=O)N1CCCCC1)N1CCCCC1,-2.07%
8,COC(=O)c1ccc(CN2CCN(Cc3ccccc3)CC2)cc1,-1.15%
9,Cc1cc(OCC(=O)OC(C)(C)C)c2c3c(c(=O)oc2c1)CCC3,-2.71%
10,O=C(CN1CCOCC1)c1ccc2cc[nH]c2c1,0.03%
11,CN1CC=C(c2c[nH]c3ccccc23)CC1,-3.51%
12,C=Cn1ccnc1P(=S)(c1ccn(C)c1)c1nccn1C=C,0.29%
13,C=Cn1ccnc1P(=S)(c1cc(N(CC)CC)ns1)c1nccn1C=C,-0.61%
14,CC(C)NS(=O)(=O)c1ccc(OCC(=O)N2CCN(C)CC2)cc1,-0.3%
15,CCOC(=O)C1SC2(C(F)(F)C(F)F)CC1(O)c1c(c(OC)c3occc3c1OC)O2 (stereo not given),-0.89%
16,COc1cc2c(cc1OC)-c1c(OC)c(OC)cc3c1C(C2)N(C)CC3 (stereo not given),-3.02%
17,C=Cn1ccnc1P(=S)(c1nccn1C=C)C1CCCCC1,-1.76%
18,CN1C(=O)C(Cc2cccs2)C(=O)N(C)C1=O,0%
19,CN(C)C(=O)Oc1ccc(C(=O)c2ccccc2)cc1,1.59%
20,O/N=C/c1c[nH]c2ccccc12,-4.62%

# Test: viability of HCT116 without oncogenic beta-catenin – human colon tumor cells, pilot screen (AID 823);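 note: 0% = wells killed by 20 µM Hyamine and 100% = untreated DMSO cell wells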
# Settings: HCT116 beta-catenin knockout viability, CellTiter-Glo, 60 h; at 10 µM; stronger effect = lower value
row,Structure (SMILES),viability
1,OC12CCCCC1C(c1ccccc1)NCC2 (stereo not given),102%
2,c1ccc2sc(C3CCCNC3)nc2c1 (stereo not given),97.6%
3,O=c1cccc2n1CC1CC2CN(c2ncnc3c2cnn3-c2ccccc2)C1 (stereo not given),101%
4,Nc1ccc(S(=O)(=O)N2CC3CC(C2)c2cccc(=O)n2C3)cc1 (stereo not given),101%
5,CC12CN3CC(C)(CN(C1)C3c1ccco1)C2=O (stereo not given),95.6%
6,CC1=CC(=C2C(=O)NC(=O)NC2=O)C=C(C(F)(F)F)N1C(C)C,92.5%
7,O=C(CN1CC(c2ccccc2)CC1=O)Nc1ccc(F)cc1 (stereo not given),101%
8,CCCCCP(=O)(O)c1ccccc1,95.2%
9,CCOC(=O)C1CCN(/C=C2/C(=O)NC(=O)N(c3ccc(OCC)cc3)C2=O)CC1,98%
10,c1cncc(C2CCCCN2Cc2ccc3c(c2)OCO3)c1 (stereo not given),95.2%
11,CC1(C)CN=C(Nc2ccc(F)c(F)c2)S1,111%
12,CCCCCCOc1ccc(CN2CCN(CCO)CC2)cc1,60.7%
13,COc1cc(CN2CC3CC(C2)c2cccc(=O)n2C3)cc(OC)c1OC (stereo not given),104%
14,O=C(c1ccc2c(c1)OCO2)N1CCC2(CC1)OCCO2,102%
15,CN1CSC(=S)N(C)C1,13.9% (active)
16,O=C1CC(N2CC=C(c3ccccc3)CC2)C(=O)N1c1ccc(F)cc1 (stereo not given),98.8%
17,Cc1ccc2occ(CN3CC4CC(C3)c3cccc(=O)n3C4)c(=O)c2c1 (stereo not given),98.5%
18,Cn1c(O)c(C=Nc2ccc(Cl)cc2)c(=O)n(C)c1=O,96.2%
19,O=c1c2ccccc2nc(-c2ccco2)n1-c1ccncc1,91.8%
20,CC1(C)C(c2ccccc2)=NC(c2cccnc2)=[N+]1[O-],98.7%

row,Structure (SMILES),viability
1,COc1cccc(OCC(=O)N2CCN(C)CC2)c1,99.8%
2,Cc1ccc2c(c1)C1CN(C)CCC1N2C(=O)c1ccco1 (stereo not given),85.4%
3,C=Cn1ccnc1P(=S)(c1c(C)nn(-c2ccccc2)c1C)c1nccn1C=C,93.8%
4,O=C(NC1(C(F)(F)F)Oc2ccccc2O1)N1CCC2(CC1)OCCO2,51.5%
5,NC(=O)CN1CC(c2ccccc2)CC1=O (stereo not given),105%
6,O=c1cccc2n1CC1CC2CN(Cc2ccc3c(c2)OCO3)C1 (stereo not given),98.1%
7,O=C(Nc1ccccc1OC(=O)N1CCCCC1)N1CCCCC1,97.4%
8,COC(=O)c1ccc(CN2CCN(Cc3ccccc3)CC2)cc1,94.5%
9,Cc1cc(OCC(=O)OC(C)(C)C)c2c3c(c(=O)oc2c1)CCC3,88.2%
10,O=C(CN1CCOCC1)c1ccc2cc[nH]c2c1,105%
11,CN1CC=C(c2c[nH]c3ccccc23)CC1,92%
12,C=Cn1ccnc1P(=S)(c1ccn(C)c1)c1nccn1C=C,100%
13,C=Cn1ccnc1P(=S)(c1cc(N(CC)CC)ns1)c1nccn1C=C,92.1%
14,CC(C)NS(=O)(=O)c1ccc(OCC(=O)N2CCN(C)CC2)cc1,96.3%
15,CCOC(=O)C1SC2(C(F)(F)C(F)F)CC1(O)c1c(c(OC)c3occc3c1OC)O2 (stereo not given),98.4%
16,COc1cc2c(cc1OC)-c1c(OC)c(OC)cc3c1C(C2)N(C)CC3 (stereo not given),73.6%
17,C=Cn1ccnc1P(=S)(c1nccn1C=C)C1CCCCC1,92.3%
18,CN1C(=O)C(Cc2cccs2)C(=O)N(C)C1=O,100%
19,CN(C)C(=O)Oc1ccc(C(=O)c2ccccc2)cc1,101%
20,O/N=C/c1c[nH]c2ccccc12,99.9%
